This is part of a sample that, as a whole, favours compounds with a hit. Of some 79,000 tested, about 15% had one in any assay. Rule as the data show it: active = growth inhibition above about 70%; inactive = the rest.
Assays:
[1] = NCI Yeast Anticancer Drug Screen. Data for the rad50 strain (AID 155);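 also: 0% = growth of vehicle-only cultures of the same strain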; conditions: S. cerevisiae rad50 strain growth inhibition, active compounds read high; at 50.0 µM unless noted
In short: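 Vehicle-treated cultures provide the reference for the growth inhibition reported for compound-exposed, repair-deficient yeast.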

[2] = NCI Yeast Anticancer Drug Screen. Data for the mec2-1 strain (AID 157); conditions: S. cerevisiae mec2-1 strain, active compounds read high; at 50.0 µM unless noted
In short: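 mec2-1 yeast strain, carrying an alteration in DNA damage repair or cell cycle control, was exposed to compounds; growth inhibition was measured relative to vehicle-treated controls.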

[3] = NCI Yeast Anticancer Drug Screen. Data for the sgs1 mgt1 strain (AID 161);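 also: 0% = growth of cultures given vehicle only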; conditions: S. cerevisiae sgs1 mgt1 strain, active compounds read high; at 50.0 µM unless noted
In short: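 Percent growth inhibition was derived by comparing compound-exposed mutant yeast with vehicle-exposed cultures. The strain carries alterations in DNA damage repair.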

[4] = NCI Yeast Anticancer Drug Screen. Data for the cln2 rad14 strain (AID 165);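 also: 0% = growth equal to vehicle treated cultures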; conditions: S. cerevisiae cln2 rad14 strain, active compounds read high; at 50.0 µM unless noted
In short: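 Yeast carrying cln2 and rad14 alterations (cell cycle control and DNA damage repair) were exposed to compounds. Growth inhibition was measured against vehicle-treated controls.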

[5] = NCI Yeast Anticancer Drug Screen. Data for the bub3 strain (AID 167); conditions: S. cerevisiae bub3 mutant strain, active compounds read high; at 50.0 µM unless noted
In short: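 Mutant yeast screening strain plus compound; vehicle-treated cultures serve as the 0% inhibition reference.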

[6] = NCI Yeast Anticancer Drug Screen. Data for the mlh1 rad18 strain (AID 175); conditions: S. cerevisiae mlh1 rad18 strain growth inhibition, active compounds read high; at 50.0 µM unless noted
In short: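 Growth inhibition of the yeast strain was measured after compound exposure and expressed relative to vehicle-treated controls. The strain carries defined defects in DNA damage repair.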

Measured: growth inhibition

Nc1sc(=S)[nH]c1-c1ccccc1
inactive: [1] 20.1% | [2] 10.7% | [3] -24.9% | [4] -30.8% | [5] -11% | [6] 11.1%

CCOC(=O)C(C)N1C(=O)c2ccccc2C1=O (stereo not drawn)
inactive: [1] 6.4% | [2] -20.4% | [3] -22% | [4] 13.3% | [5] 21.4% | [6] 0.55%

CN1C(=O)C(c2c[nH]c3ccccc23)N(C)C(=O)C1c1c[nH]c2ccccc12 (stereo not drawn)
inactive: [1] -29.9% | [2] -10.8% | [3] -79.5% | [4] -20.1% | [5] -27.9% | [6] -20%

CC(Cl)(c1ccccc1)C1OCCO1 (stereo not drawn)
inactive: [1] 1.75% | [2] 19.9% | [3] 8.1% | [4] -20.9% | [5] -5.9% | [6] -1.5%

COc1ccc(C(CC(=O)C(C)(C)CN2CCCCC2)SCCS(=O)(=O)O)cc1 (stereo not drawn)
inactive: [1] -2.75% | [2] -4.9% | [3] -3.15% | [4] 2.85% | [5] -1.6% | [6] 4.15%

Cc1ccc(NC(=S)N2CCCC(C)C2)cc1C (stereo not drawn)
inactive: [1] -1.15% | [2] -9.85% | [3] 6.15% | [4] -7.3% | [5] 6.15% | [6] -23.6%

N[N+]#COC1C(C(=O)NN)C1C(=O)NN (stereo not drawn)
inactive: [1] -15.9% | [2] -10.4% | [3] -17.5% | [4] 7.75% | [5] 7.05% | [6] -17.9%

NC(=O)c1cncn1C1OCC(O)C(O)C1O (stereo not drawn)
inactive: [1] 10.2% | [2] 6.4% | [3] 3.85% | [4] -6.8% | [5] 3.1% | [6] -20.2%

COc1cccc2c1C(=O)c1c(O)c3c(c(O)c1C2=O)CC1(O)CC3OC1(C)OC (stereo not drawn)
inactive: [1] 1.2% | [2] 9.1% | [3] -19.2% | [4] 24.2% | [5] -1.35% | [6] 2.65%

O=C(O)Cc1ccc(C(=O)O)cc1
inactive: [1] 21.2% | [2] -1.25% | [3] 5.8% | [4] -13.4% | [5] 13.2% | [6] 32.8%

O=[N+]([O-])c1ccccc1S(=O)(=O)c1cccc2c1NCCC2
inactive: [1] 33.8% | [2] 12.3% | [3] 33.5% | [4] 31.4% | [5] 48% | [6] 46.9%

N#CC1=C(NC(N)=O)CCCC1
inactive: [1] -0.7% | [2] 36.7% | [3] 10.7% | [4] 35.3% | [5] 10.1% | [6] 5.45%

CCOC(=O)NC(=O)c1cn(CCCCCCCCCCC(=O)N2CCN(CCn3cc(C(=O)NC(=O)OCC)c(=O)[nH]c3=O)CC2)c(=O)[nH]c1=O
inactive: [1] 27.2% | [2] 18.4% | [3] 17.9% | [4] 5.8% | [5] -6.2% | [6] 6.45%

CCCC1SCC(=O)N1c1nncs1 (stereo not drawn)
inactive: [1] 6.5% | [2] 3.5% | [3] -23.2% | [4] -29.1% | [5] -8% | [6] -30.6%

O=C1OC(c2ccccc2)=C2CCC3CCCCN1C23 (stereo not drawn)
inactive: [1] -2.15% | [2] -29.7% | [3] 12.8% | [4] 23.4% | [5] 34.6% | [6] 9.25%

CO/N=C(/NC(=O)OC)c1ccccc1
inactive: [1] 10.8% | [2] 18.4% | [3] -5% | [4] -20.2% | [5] 14.4% | [6] -15.3%

Cc1ccc(S(=O)(=O)ONNc2nccc3ccccc23)cc1
inactive: [1] 16.9% | [2] 7.05% | [3] 1.55% | [4] -16.8% | [5] 1.15% | [6] 19.4%

Cc1c(C(=O)CC(=O)C(=O)Nc2ccc(Cl)c(Cl)c2)[n+](=O)c2ccccc2n1[O-]
inactive: [1] 12.6% | [2] 16.9% | [3] -16.1% | [4] 34.5% | [5] 19.4% | [6] 20.2%
